The values that follow are results of earlier work, collected in PubChem BioAssay AID977611.

Hit rate of the full screen: of about 3,900 compounds, about 3,900 (100%) were called active. The limit is not given here; nearly all actives have Kd up to about 4200 µM. The set was probably picked from earlier hits. The list shows a part of the results. Where a SMILES comes first, the peptide text is derived from it. Non-standard residues stand in square brackets, D forms with d. Square brackets hold non-standard residues; d marks the D form. Residues, ends and D or L forms follow the SMILES beside them. Peptide text beside a SMILES is read from it. [ ]: non-standard residue; d: D form. ξ: configuration not given here. *: point of attachment. X1 = O=C(O)c1cc(NC(=S)*)ccc1-c1c2ccc(=O)cc-2oc2cc(O)ccc12; Phe(3,4-Cl2) = N[C@@H](Cc1ccc(Cl)c(Cl)c1)C(=O)O; Orn(CH(NH2)2) = NC(N)NCCC[C@H](N)C(=O)O; ΔPro = O=C(O)[C@@H]1C=CCN1; Nva = CCC[C@H](N)C(=O)O; ξE = NC(CCC(=O)O)C(=O)O; Ahx = NCCCCCC(=O)O

The series in a line: PubChem AID 977611. As to conditions: PDB protein-ligand complexes, literature Kd.

Take `CC[C@H](C)[C@H](NC(=O)[C@H](CCC(=O)O)NC(=O)[C@H](CO)NC(=O)[C@@H](N)CCCNC(N)N)C(=O)N[C@H](C(=O)N[C@@H](CO)C(=O)N[C@H](C(=O)N[C@@H](C)C(=O)N1CC=C[C@H]1C(=O)N[C@@H](CO)C(=O)N[C@@H](CO)C(=O)N[C@@H](Cc1c[nH]c2ccccc12)C(=O)N[C@H](C(=O)N[C@H](C(=O)N1CCC[C@H]1C(=O)NCC(=O)N1CCC[C@H]1C(=O)O)C(C)C)C(C)C)[C@@H](C)O)[C@@H](C)CC` (H-[Orn(CH(NH2)2)]SEIISTA[ΔPro]SSWVVPGP-OH): for the setting “protein: B-cell lymphoma 6 protein, PDB entry 3bim”, the Kd is 1320 nM (active). On to `CCC[C@H](NC(=O)[C@H](Cc1c[nH]c2ccccc12)NC(=O)[C@H](CC(C)C)NC(=O)[C@H](CC(=O)O)NC(=O)[C@H](CO)NC(=O)[C@H](Cc1ccccc1)NC(=O)[C@@H](NC(=O)C(N)CCC(=O)O)[C@@H](C)O)C(=O)N[C@@H](CC(C)C)C(=O)N[C@@H](CC(C)C)C(=O)N1CCC[C@H]1C(=O)N[C@@H](CCC(=O)O)C(=O)O` (some centres not stated) (H-[ξE]TFSDLW[Nva]LLPE-OH), for which the Kd (protein: Mdm4 protein, PDB entry 3dab) was 210 nM (active). For `NCc1cccc2c1OCCCO2`, the Kd (protein: CATIONIC TRYPSIN, PDB entry 4ab8) was 136000 nM (active).

In the case of `COc1ccc2cccc(-n3cc(NC(N)=O)c(C(N)=O)n3)c2c1`, under “protein: Tyrosine-protein kinase ITK/TSK kinase domain, PDB entry 4m0z”, the Kd is 6400 nM (active).

For the molecule `CCCOc1ccc2cccc(-n3cc(NC(N)=O)c(C(N)=O)n3)c2c1`, the Kd (protein: Tyrosine-protein kinase ITK/TSK kinase domain, PDB entry 4m13) was 200 nM (active). On to `CCOc1ccc2cccc(-n3cc(NC(N)=O)c(C(N)=O)n3)c2c1`, for which the Kd (protein: Tyrosine-protein kinase ITK/TSK kinase domain, PDB entry 4m12) was 900 nM (active).

Turning to `NC(=O)Nc1cn(-c2cccc3ccccc23)nc1C(N)=O`, the Kd (protein: Tyrosine-protein kinase ITK/TSK kinase domain, PDB entry 4m0y) is 350 nM (active). `CC(C)Oc1ccc2cccc(-n3cc(NC(N)=O)c(C(N)=O)n3)c2c1`: the Kd (protein: Tyrosine-protein kinase ITK/TSK kinase domain, PDB entry 4m14) was 200 nM (active).

As to H-AAKKLV-OH, the Kd (protein: Coatomer subunit beta', PDB entry 4j73) was 27700 nM (active). `CC(C)C[C@H](NC(=O)[C@H](C)N)C(=O)N[C@@H](CCCCN)C(=O)N[C@@H](CCCNC(N)N)C(=O)N[C@@H](CCCNC(N)N)C(=O)N[C@@H](CC(N)=O)C(=O)N[C@H](C(=O)O)C(C)C` (HELM PEPTIDE1{A.L.K.[NC(N)NCCC[C@H](N[*:1])C(=O)[*:2]].[NC(N)NCCC[C@H](N[*:1])C(=O)[*:2]].N.V}$$$$V2.0): the Kd (protein: Importin-?, PDB entry 1iq1) was 35 nM (active). Turning to `CC(C)C[C@H](NC(=O)[C@H](CCCCN)NC(=O)[C@H](CCCNC(N)N)NC(=O)[C@H](C)N)C(=O)N[C@@H](CC(=O)O)C(=O)O` (H-A[Orn(CH(NH2)2)]KLD-OH), the Kd (protein: Coatomer subunit beta', PDB entry 4j84) was 20400 nM (active). In the case of `S=CNc1ccc2oc(C3=NCCN3)cc2c1`, the Kd was 1000 nM (active) (protein: Chitinase A, PDB entry 3ary) and 1000 nM (active) (protein: Chitinase A, PDB entry 3arz). Consider `CN(C)CCOc1ccc(-c2nc(-c3ccc4c(c3)CC/C4=N/O)c(-c3ccncc3)[nH]2)cc1`, for which, under “protein: B-Raf kinase domain, PDB entry 2fb8”, the Kd was 0.16 nM (active). `O=S(=O)(c1ccc(O)cc1O)n1cc2ccccc2c1`: for the setting “PDB entry 4mpc”, the Kd is 711 nM (active). `O=C(c1ccc(O)cc1O)n1cc2ccccc2c1`: the Kd (PDB entry 4mp7) was 1830 nM (active). On to `O=S(=O)(c1ccc(O)cc1O)n1cc2cc(O)cc(O)c2c1`, for which the Kd (PDB entry 4mpn) is 239 nM (active). Regarding `CC(C)C[C@H](NC(=O)[C@H](C)NC(=O)[C@H](Cc1ccc(Cl)c(Cl)c1)NC(=O)[C@H](Cc1c[nH]c2ccccc12)NC(=O)[C@H](CCC(=O)O)NC(=O)[C@H](CCC(=O)O)NC(=O)[C@H](CC(C)C)NC(=O)[C@H](CC(=O)O)NC(=O)[C@H](CC(=O)O)NC(=O)[C@H](C)NC(=O)[C@@H](NC(=O)[C@H](Cc1ccccc1)NC(=O)[C@H](CC(=O)O)NC(=O)CCCCCNC(=S)Nc1ccc(-c2c3ccc(=O)cc-3oc3cc(O)ccc23)c(C(=O)O)c1)[C@@H](C)O)C(N)=O` ({X1-Ahx}-DFTADDLEEW[Phe(3,4-Cl2)]AL-NH2), the Kd (protein: Replication protein A 70 kDa DNA-binding subunit, PDB entry 4nb3) is 22 nM (active). `CC(C)C[C@H](NC(=O)[C@H](CCC(=O)O)NC(=O)[C@H](CO)NC(=O)[C@H](CC(=O)O)NC(=O)[C@H](CO)NC(=O)[C@H](CC(=O)O)NC(=O)[C@H](CCC(=O)O)NC(=O)[C@H](CCC(N)=O)NC(=O)[C@H](CO)NC(=O)CN)C(=O)N[C@@H](CCC(=O)O)C(=O)N[C@@H](CCC(N)=O)C(=O)N[C@@H](Cc1ccc(O)cc1)C(=O)N[C@@H](Cc1ccccc1)C(=O)N[C@H](C(=O)N[C@@H](C)C(=O)N[C@@H](CCCNC(N)N)C(=O)N[C@@H](Cc1c[nH]c2ccccc12)C(=O)O)[C@@H](C)O` (H-GSQEDSDSELEQYFTA[Orn(CH(NH2)2)]W-OH): under “protein: DAXX N-Terminal Helical Bundle Domain (55-144), PDB entry 2kzu”, the Kd is 60000 nM (active). Take `CSCC[C@H](NC(=O)[C@H](CC(C)C)NC(=O)[C@H](Cc1ccccc1)NC(=O)[C@H](CC(=O)O)NC(=O)[C@H](Cc1ccc(O)cc1)NC(=O)[C@H](Cc1c[nH]c2ccccc12)NC(=O)[C@@H](NC(=O)[C@@H](NC(=O)[C@H](CCCNC(N)N)NC(=O)[C@@H](N)CO)C(C)C)[C@@H](C)O)C(=O)N[C@@H](CCC(=O)O)C(=O)N[C@@H](CC(=O)O)C(=O)O` (H-S[Orn(CH(NH2)2)]VTWYDFLMED-OH): the Kd (protein: Guanine nucleotide-binding protein G, PDB entry 1y3a) was 3900 nM (active).

Take `CCCCC/C=C\C/C=C\CCCCCCCCCC(=O)N[C@@H](CO[C@H]1O[C@H](CO)[C@H](O)[C@H](O)[C@H]1O)[C@H](O)[C@H](O)CCCCCCCCCCCCCC`: the Kd (protein: L363, PDB entry 3ubx) was 25.2 nM (active). Turning to `CCCCCC[C@@H](O)[C@H](CCCCCC)C(=O)O`, the Kd (protein: Peptidoglycan recognition protein 1, PDB entry 3t2v) is 103 nM (active).

For orientation: Kd means the constant that tells how readily two partners part at equilibrium.
